Measured values published in PubChem BioAssay (EPA / NIEHS).
Results filed as inconclusive are left out. Calls of active or inactive are those of the source. The calls were made as follows: active = hit-call score of the fitted dose curve at least 0.9, where 1 is the maximum; inconclusive = response in the unintended direction; inactive = score below 0.9.

read-out: xenobiotic metabolism (CYP1A2), CYP1A2 (gene 1544); test: CLD_CYP1A2_48hr: CellzDirect (CLD) Gene Expression Assay for xenobiotic metabolism (CYP1A2) at 48 hours (AID 2283703)
Experimental: CLD_48hr is a cell-based, multiplexed-readout assay that uses hepatocyte, a human liver primary cell, with measurements taken at 48 hours after chemical dosing in a 96-well plate.CLD_CYP1A2_48hr is one of 16 assay component(s) measured or calculated from the CLD_48hr assay. It is designed to make measurements of mRNA induction, a form of inducible reporter, as detected with chemiluminescence signals by Quantitative Nuclease Protection Assay (qNPA) technology.Data from the assay component CLD_CYP1A2_48hr was analyzed at the endpoint, CLD_CYP1A2_48hr, in the positive analysis fitting direction relative to DMSO as the negative control and baseline of activity. Using a type of inducible reporter, gain-of-signal activity can be used to understand changes in the reporter gene as they relate to the gene CYP1A2. Furthermore, this assay endpoint can be referred to as a primary readout. To generalize the intended target to other relatable targets, this assay endpoint is annotated to the cyp intended target family, where subfamily is xenobiotic metabolism.
Human hepatocyte cultures were treated daily for two consecutive days with fresh dosing solutions containing appropriate concentrations of the 320 ToxCast chemicals (chemical identities were blinded to CellzDirect and other ToxCast collaborators), vehicle control (0.2% DMSO), and positive control inducers as summarized in Table 1. Due to the large number of treatment groups and chemicals examined, the ToxCast chemicals were divided into two groups (spanning two independent cultures of hepatocytes from separate donor preparations (Hu778: ToxCast plates 1 and 2; Hu776: ToxCast plates 3 and 4). Each preparation of human hepatocyte cultures was treated with respective vehicle control, medium only control, set of six positive controls/reference chemicals for the five hepatic receptor pathways, and a subset of eight of the ToxCast chemicals (indoxacarb, pyrithiobac-sodium, norflurazon, cyhalofop-butyl, methomyl, thiram, acetochlor, and propiconazole). These replicate data, coupled with internal replicates designed within the blinded ToxCast chemical library, provided additional data to evaluate interindividual differences between hepatocyte preparations and their potential impact on chemical profiles.Cell morphology and integrity were evaluated using phase-contrast microscopy as an indicator of hepatocyte cell health (Tyson & Green, 1987). Cultures for each treatment group (i.e., media, vehicle [0.2% DMSO], positive control inducers [multiple concentrations], and the ToxCast chemicals [multiple concentrations]) were observed and cell morphology was assessed relative to vehicle control cultures at each harvest time point (0, 6, 24, or 48 h). […] Images were evaluated at the conclusion of the study to assess changes in cell integrity and account for the effects of chemical exposure on uncharacteristic changes in concentration-dependent gene expression profiles. The results from these determinations of apparent cytotoxicity were annotated (yes/no) alongside the corresponding qNPA data for reference.At the conclusion of each treatment period, hepatocyte cultures (96-well) were washed with 1 volume of HBSS, lysed by addition of 25 ul ArrayPlate lysis buffer (HTG, Tucson, AZ), and 70 ul/well of Denaturation Oil, denatured by incubation at 95C for 10 min, and frozen at approximately -70C until analysis by nuclease protection assay (qNPA) (Roberts et al., 2007). For qNPA analysis, cell lysates were thawed at 50C for approximately 30 min, qNPA probes were added, and samples were incubated at 95C for 10 min to begin the detection process by denaturing the target RNA, dissociating the duplexes and secondary structure hybridization. At the conclusion of the hybridization period, S1 nuclease reagent was added to each sample to digest all nonprotected nucleotides at 50C for 60-90 min. […]

| Structure (SMILES) | outcome | AC50 |
| --- | --- | --- |
| CNC(=O)CSP(=S)(OC)OC | inactive |  |
| COP(=O)(OC)OC=C(Cl)Cl | inactive |  |
| CC1(c2ccc(Oc3ccccc3)cc2)OC(=O)N(Nc2ccccc2)C1=O (stereo not given) |  | 0.661 µM (active) |
| CCOC1Oc2ccc(OS(C)(=O)=O)cc2C1(C)C (stereo not given) | inactive |  |
| CCC(C)Nc1c([N+](=O)[O-])cc(C(C)(C)C)cc1[N+](=O)[O-] (stereo not given) |  | 5.38 µM (active) |
| CCS(=O)(=O)c1cccnc1S(=O)(=O)NC(=O)Nc1nc(OC)cc(OC)n1 | inactive |  |
| CCOc1nc(NC)nc(NC(=O)NS(=O)(=O)c2ccccc2C(=O)OC)n1 |  | 14.3 µM (active) |
| C[C@H]1[C@H](c2ccc(Cl)cc2)SC(=O)N1C(=O)NC1CCCCC1 |  | 5.38 µM (active) |
| CC(C)(C)C(O)C(Oc1ccc(Cl)cc1)n1cncn1 (stereo not given) |  | 5.29 µM (active) |
| O=S(=O)(O)C(F)(F)C(F)(F)C(F)(F)C(F)(F)C(F)(F)C(F)(F)C(F)(F)C(F)(F)F | inactive |  |
| Cc1[nH]c(=O)n(C(C)(C)C)c(=O)c1Cl | inactive |  |
| CC(C)(C)C(O)/C(=C\c1ccc(Cl)cc1Cl)n1cncn1 (stereo not given) |  | 3.7 µM (active) |
| OCCOc1ccccc1 | inactive |  |
| COc1cc(OC)nc(NC(=O)NS(=O)(=O)c2cc(NC=O)ccc2C(=O)N(C)C)n1 | inactive |  |
| CCN(CC)C(=O)SCc1ccc(Cl)cc1 | inactive |  |
| CN1CSC(=S)N(C)C1 | inactive |  |
| O=C(NC(=O)c1c(F)cccc1F)Nc1ccc(OC(F)(F)C(F)OC(F)(F)F)c(Cl)c1 (stereo not given) | inactive |  |
| O=C(Nc1ccccc1)Nc1cnns1 |  | 3.38 µM (active) |
| Oc1cc(Cl)ccc1Oc1ccc(Cl)cc1Cl | inactive |  |
| O=C(O)COc1ccc(Cl)cc1Cl | inactive |  |

| Structure (SMILES) | outcome | AC50 |
| --- | --- | --- |
| CCc1ccc(C(=O)NN(C(=O)c2cc(C)cc(C)c2)C(C)(C)C)cc1 |  | 5.55 µM (active) |
| COc1nn(CSP(=S)(OC)OC)c(=O)s1 |  | 3.97 µM (active) |
| CCC(C)(NC(=O)c1cc(Cl)c(C)c(Cl)c1)C(=O)CCl (stereo not given) |  | 20 µM (active) |
| CCOCN(C(=O)CCl)c1c(C)cccc1CC | inactive |  |
| N#Cc1c(Cl)c(Cl)c(Cl)c(C#N)c1Cl | inactive |  |
| CCCN(CCC)c1c([N+](=O)[O-])cc(C(F)(F)F)cc1[N+](=O)[O-] |  | 9.22 µM (active) |
| CCC(C)(C)C(=O)OC1=C(c2ccc(Cl)cc2Cl)C(=O)OC12CCCCC2 |  | 20 µM (active) |
| CC(C)OC(=O)Nc1cccc(Cl)c1 |  | 2.46 µM (active) |
| CCCN(CCOc1c(Cl)cc(Cl)cc1Cl)C(=O)n1ccnc1 |  | 0.178 µM (active) |
| COP(=S)(OC)Oc1ccc([N+](=O)[O-])cc1 |  | 5.33 µM (active) |
| CNC(=O)Oc1ccccc1OC(C)C | inactive |  |
| CC1(C)C(C=C(Cl)Cl)C1C(=O)OC(C#N)c1ccc(F)c(Oc2ccccc2)c1 (stereo not given) | inactive |  |
| COC(=O)c1ccccc1CS(=O)(=O)NC(=O)Nc1nc(OC)cc(OC)n1 | inactive |  |
| O=[N+]([O-])c1c(Cl)c(Cl)c(Cl)c(Cl)c1Cl |  | 3.86 µM (active) |
| COC(=O)c1ccccc1S(=O)(=O)NC(=O)Nc1nc(C)nc(OC)n1 | inactive |  |
| O=C(O)CCCOc1ccc(Cl)cc1Cl | inactive |  |
| CNC(=O)/C=C(\C)OP(=O)(OC)OC | inactive |  |
| CC(C)N(C(=O)COc1nnc(C(F)(F)F)s1)c1ccc(F)cc1 | inactive |  |
| Clc1ccccc1-c1nnc(-c2ccccc2Cl)nn1 |  | 20 µM (active) |
| C#CCN1C(=O)COc2cc(F)c(N3C(=O)C4=C(CCCC4)C3=O)cc21 | inactive |  |
